Data published in PubChem BioAssay (NCI).
Several values for one entry are separate records, joined by “and”; a condition that tells them apart may be missing. Equal values may be shown once. This is part of a sample that, as a whole, favours compounds with a hit. Of some 83,000 tested, about 20% had one in any assay.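 Activity criterion: percent growth below 10, measured after cells in 96-well plates were exposed to a single compound concentration for 48 hours.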 Values without a mark were called inactive. Activity calls are given as the source filed them.

These molecules were tested on MDA-MB-468 breast (assay: NCI-60 one-dose screen, 48 h (100 = growth as untreated, 0 = no growth, -100 = all killed)). Conditions: 10 µM unless noted.

Compound	growth
Nc1c(S(=O)(=O)O)cc(Br)c2c1C(=O)c1ccccc1C2=O	102% and 107%
CC/C=C\C[C@H]1CC=C2C(=O)C=C[C@@H]2CC=CCCCC(=O)O[C@@H](CCCCC)CC=C2C(=O)C=C[C@@H]2CC=CCCCC(=O)O[C@@H](CCCCC)CC=C2C(=O)C=C[C@@H]2CC=CCCCC(=O)O[C@@H](CCCCC)CC=C2C(=O)C=C[C@@H]2CC=CCCCC(=O)O1	29.8% [7.9 µM]
COc1ccc(C(=O)N2NC(=O)/C(=C/c3ccc(Br)cc3)N=C2c2ccccc2)cc1	91.8%
CC(C)CCC[C@@H](C)[C@H]1CCC2C3=CCn4c(=O)ccc(=O)n4C3CC[C@@]21C (some centres not stated)	-49% (active)
CC(C)=NNc1ncnc2c1ncn2C1OC(CO)C(O)C1O (configuration not stated)	12.5%
CC(=O)Nc1nc2c(s1)CCc1c-2cn(S(=O)(=O)c2ccccc2)c1-c1ccccc1	61.6%
COc1ccc2c(c1)NC(=O)CN2c1nc(C)nc2ccccc12	9.26% (active)
CCn1c(SCC(=O)Nc2cccc(C(=O)/C=C/c3ccccc3Cl)c2)nc2ccccc2c1=O	76.7%
CCOC(=O)C(C(=O)OCC)C(c1ccccc1)N1CCN(c2ccccc2)CC1 (configuration not stated)	108% and 103%
COc1cc2nc(N3CCCC3)nc(NCCc3ccccc3)c2cc1OC	6.66% (active)
CSc1nc2c(c(=O)[nH]1)N=C1c3ccccc3C(=O)C1C(c1ccccc1)N2 (configuration not stated)	15.4%
CCCCOc1ccc(/C=N/NC(N)=S)cc1	66.5%
